# Compound activity from PubChem.
# N370S GC mod: N370S glucocerebrosidase modulation, Gaucher chaperone candidate; P04062; N370S GC spleen homogenate, 4MU-glucoside fluorescence; Potency, µM (top dose mostly 59.4 µM), usual class: inhibitors; 330,000 tested, 0.092% active; AID 2101
# Apoferritin bind: binds horse apoferritin like a general anesthetic | P02791 | apoferritin/1-aminoanthracene competitive binding, fluorescence | Potency, µM (doses to about 77.5 µM), usual class: inhibitors | 350,000 tested, 0.074% active | AID 485281; further: nearly all actives have a fitted effect of over 20% in size
# Target sequence (P02791 2-175 limits assumed): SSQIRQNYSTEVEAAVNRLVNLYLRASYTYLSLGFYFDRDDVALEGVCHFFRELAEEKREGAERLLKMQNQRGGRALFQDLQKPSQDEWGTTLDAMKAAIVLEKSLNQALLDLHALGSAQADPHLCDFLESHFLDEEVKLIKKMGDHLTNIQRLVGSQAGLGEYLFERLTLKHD
#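 Probe: 1-aminoanthracene (50% saturated, PBS). Protein: horse-spleen apoferritin, 10 uM. Incubation: 10 min, room temperature. Detection: 380 nm excitation, 535 nm emission. Analysis: normalized response, four-parameter Hill.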
# ClpP mod: qHTS Assay for Activators of ClpP; AID 651965, 2013; purified B. subtilis ClpP, FRET peptide cleavage, 20 min; Potency, µM (series often up to 57.5 µM); ATP-dependent Clp protease proteolytic subunit (Bacillus subtilis (strain 168)), P80244; 340,000 tested, 1.9% active; active means well fitted falling curve with a large enough effect; inconclusive means small, poorly fitted or top-dose-only effect; inactive means no such curve, though single readings can be large or run the other way; further: the source files actives as falling curves though it sought activators and does not explain the sign; nearly all actives have a fitted effect of over 65% in size
# Target sequence (P80244 whole entry, looked up): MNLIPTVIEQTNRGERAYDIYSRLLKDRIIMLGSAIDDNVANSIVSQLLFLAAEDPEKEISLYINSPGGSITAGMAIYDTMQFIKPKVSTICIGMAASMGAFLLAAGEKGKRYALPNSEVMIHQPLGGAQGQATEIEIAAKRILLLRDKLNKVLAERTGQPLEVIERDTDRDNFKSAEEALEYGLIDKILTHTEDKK
#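 ClpP 10 microg/mL final, pH 8 Tris/KCl buffer with BSA, glycerol, Tween-20; compound pinned in; FRET-FV substrate; RT 20 min; Ex320/Em430; ΔFRET vs ADEP 5.8 microM, DMSO, no enzyme.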
# a7 integrin act: activates integrin-mediated alleviation for muscular dystrophy | alpha7betagal myoblasts, beta-gal FDG fluorescence, 48 h | Potency, µM (highest dose often 38.3 µM), most hits filed as activators | 350,000 tested, 0.064% active; further: nearly all actives have a fitted effect of over 60% in size
#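 Alpha7betagal+/- myoblasts (passage 13) were plated 16-24 hr, then exposed to compounds (1:260 dilution of DMSO stock) for 48 hours at 37C. After MPER lysis, β-galactosidase reporter activity was read as FDG fluorescence (ex 480/em 540) after 30 minutes.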
# Glioma ERSR ind: inducers of ER stress response in human glioma cells; U87-MG GRP78 promoter luciferase reporter, 16 h; Potency, µM, most hits filed as activators; 420,000 tested, 0.02% active; AID 602332; further: series mostly up to about 76 µM; nearly all actives have a fitted effect of over 35% in size
#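 ERSR induction read as luciferase luminescence (Bright-Glo, 10 min at room temperature) in stably transfected human U87-MG glioma cells exposed to compounds for 16 h, using GRP78 as sensor.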
# CBFb RUNX1 block: blocks binding between human CBF-beta and RUNX1. Q01196+Q13951. AlphaScreen CBFb-His/RUNX1-biotin binding, biochemical. Potency, µM (series often up to 59.8 µM), usual class: inhibitors. 230,000 tested, under 10 active. AID 1477
#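 Read-out: AlphaScreen. Format: His-CBF-beta with biotinylated RUNX1 (30 nM each) preincubated 20 min, compound 15 min, Ni-chelate plus streptavidin beads 90 min; room temperature throughout.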
# Hits are given with their value; – = inactive; ? = inconclusive; · = not tested or not shown; [ ] = remark or other dose. Shown is part of a subset that was picked to be rich in hits. Unless noted, the call rests on the fitted dose curve; in most records, active means well fitted curve in the direction sought with a large enough effect; inconclusive means small, poorly fitted or top-dose-only effect, or another doubt; inactive means no such curve, though single readings can be large; an effect the other way counts as inactive or inconclusive.
SMILES,N370S GC mod,Apoferritin bind,ClpP mod,a7 integrin act,Glioma ERSR ind,CBFb RUNX1 block
O=C(Cc1ccccc1Cl)NO,·,·,–,·,·,·
CC(C)CCOc1ccc(CC(=O)NO)cc1,·,·,–,·,–,·
CCOc1ccc(C2=Nn3c(CC)nnc3SC2)cc1,·,·,–,–,–,·
O=C(COc1cccc2ccccc12)NNC(=O)c1cccs1,–,–,18µM,–,–,–
Nc1nc(-c2ccccc2)[nH]c(=O)c1N,–,–,28.2µM,–,–,–
Cc1nn(CCc2nn[nH]n2)c2nc(-c3ccccc3)cc(C(F)(F)F)c12,–,–,–,–,–,–
NC(=O)c1ccccc1NS(=O)(=O)Cc1ccc(Cl)cc1,–,–,22µM,–,–,–
COc1ccc(O)c(CN2CCOc3c(cc(-c4cccc(OC)n4)cc3OC)C2)c1,·,·,·,·,–,·
Cc1ccc(CN2CCc3nnc(C(C)NC(=O)c4cc(F)ccc4F)n3CC2)o1 (stereo not drawn),·,·,·,·,–,·
Oc1ccc2ccccc2c1CN1CCOCC1,–,–,·,–,–,–
COc1ccc(NC(=O)c2oc3ccc(S(=O)(=O)N(C)C4CCCCC4)cc3c2C)cc1Cl,·,–,28µM,·,–,·
COc1ccc(-c2cc(-c3cccs3)c(C#N)c(SCC(=O)NCc3ccccc3OC)n2)cc1,–,–,40µM,–,–,–
CCOC(=O)CNc1c(-c2ccc(OC)cc2)nc2ccc(Cl)cn12,?,–,–,–,–,–
C=Cc1ccc(C(=O)N2CCc3c(cnc(C)c3CNC(=O)c3ccc4c(c3)OCO4)C2)cc1,·,·,·,·,–,·
COc1ccc2[nH]c(=O)c(CN(C(C)=O)c3cccc(C)c3)cc2c1,–,–,35.5µM,–,–,–
CCOC(=O)c1[nH]c2ccc(OCC)cc2c1NC(=O)CN1CCC2(CC1)OCCO2,–,–,25µM,–,–,–
CCSc1nc(-c2ccc(OC)cc2)n(-c2nc3ccccc3s2)n1,–,–,28.2µM,–,–,–
CCOc1ccc(N2CC(C(=O)Nc3ccc(S(=O)(=O)N4CCCC4)cc3)CC2=O)cc1 (stereo not drawn),–,–,·,–,–,·
CC(C)(C)n1ncc2c(=O)n(Cc3ccccc3Cl)cnc21,·,·,·,·,–,·
C=C(CC[C@]12OC(C(=O)O)C(O)(C(=O)O)C(C(=O)O)(O1)C(OC(=O)/C=C/[C@@H](C)C[C@@H](C)CC)C2O)[C@@H](OC(C)=O)[C@H](C)Cc1ccccc1 (stereo partly drawn),·,·,–,·,–,·
Cc1cc(/C=N\NC(=O)COc2cccc3cccnc23)c(C)n1-c1ccccc1,–,–,–,–,–,–
COc1ccc(C2=C(C)C(=O)N(Cc3ccc(C(=O)NC(C)c4ccccc4)cc3)S2(=O)=O)cc1 (stereo not drawn),·,?,–,·,·,·
COc1ccc(-n2c(=O)c3ccccc3n(CC(=O)Nc3cccc(OC)c3)c2=O)cc1,–,–,–,–,–,–
Cc1ccccc1-c1nnc(SCCOc2ccc3c(C)cc(=O)oc3c2)o1,–,?,25.1µM,–,–,–
Cc1ccc(-n2nc(CO)c(C(=O)NC(C)c3ccccc3)n2)cc1C (stereo not drawn),·,–,35.5µM,·,–,·
SMILES,N370S GC mod,Apoferritin bind,ClpP mod,a7 integrin act,Glioma ERSR ind,CBFb RUNX1 block
O=C(Cn1c(-c2cccs2)cc2cc(Cl)ccc21)N1CCCCC1,·,–,35µM,·,–,·
Cc1nn(CCC#N)c2nc(-c3ccccc3)cc(C(F)(F)F)c12,–,?,32µM,–,–,–
CCN1CCCC1CNC(=O)c1cnn(-c2nccc(-c3cc4ccccc4o3)n2)c1C1CC1 (stereo not drawn),·,·,·,·,–,·
Cc1oc2c(CN3CCCC3)c(O)ccc2c(=O)c1-c1ccc(Br)cc1,–,–,14µM,?,–,–
NNC(=O)CN1C(c2ccccc2)=Nc2ccc(Br)cc2C1c1ccccc1 (stereo not drawn),39.8µM,–,–,?,–,–
COCC(=O)Nc1cc(C(=O)N2CCc3c([nH]c4ccccc34)C2)cc2nc(-c3ccccc3)n(C)c12,·,·,·,·,–,·
O=C(CCC1CCN(Cc2ccccc2)CC1)c1ccc2c(c1)NCCCC2,·,·,·,·,–,·
COc1ccccc1N1CC(C)(C)C(=O)N(C(=O)c2ccc(Cl)cc2)C1=S,–,–,–,–,–,–
COc1ccc2cc(/C=N/NC(=O)c3ccc(CN(c4cccc(Cl)c4Cl)S(C)(=O)=O)cc3)c(Cl)nc2c1,–,–,17.8µM,–,–,–
O=C(/C=C/c1ccc2c(c1)OCO2)NCCCN1CCOCC1,–,–,16µM,–,–,–
Cc1ccc2nc(-c3ccc(NC(=O)CN4C(=O)NC(C)(c5ccc(OC(F)F)cc5)C4=O)cc3)sc2c1 (stereo not drawn),–,–,14µM,–,–,–
Cc1ccc2nc(SCC(=O)NCC3Cc4cc(-c5ncccc5C)ccc4O3)[nH]c2c1 (stereo not drawn),·,·,·,·,–,·
CC(C)(C)n1ncc2c(=O)n(Cc3cccc(OC(F)(F)F)c3)cnc21,·,·,·,·,–,·
Clc1nnc2ccc(-c3ccccc3)nn12,–,–,25µM,–[7.66 µM],–,–
COc1cc(/C=C2\SC(=O)N(c3ccccc3Cl)C2=O)cc([N+](=O)[O-])c1O,–,18µM,–,–,–,·
O=C(NC1CCCC1)c1cccc(Cn2cc([N+](=O)[O-])cn2)c1,–,–,16µM,–,–,–
Nc1c(C(=O)Nc2ccccc2F)sc2nc(-c3ccco3)ccc12,?,–,28µM,–,–,–
O=S1(=O)C=C(SCc2cccc(Cl)c2)Nc2ccccc21,–,?,32µM,–,–,–
CC1(C)Cc2[nH]c(=O)c(C#N)cc2CS1,–,–,14.1µM,–,–,–
Cc1cccc(N2CCN(CC(O)COCc3cccs3)CC2)c1C (stereo not drawn),–,–,22µM,–,–,–
CC(=O)Nc1ccc2nc(-c3cc(C)ccc3C)[nH]c2c1,·,–,–,·,–,·
Cc1cc(C)c(Cc2c(C)nc3c(C(=O)NCc4ccco4)cnn3c2C)c(C)c1,?,–,20µM,–,–,–
CCNC(=O)/C(=C\C=C\c1ccccc1)NC(=O)c1ccc(Br)o1,?,–,3.2µM,–,–,–
CCOc1ccc2[nH]c(=O)c(CN(CCO)Cc3nnnn3CCc3ccccc3)cc2c1,–,–,31.6µM,–,–,–
O=C(C[n+]1cccc2cccc(O)c21)c1ccc2ccccc2c1,·,·,–,·,–,·
SMILES,N370S GC mod,Apoferritin bind,ClpP mod,a7 integrin act,Glioma ERSR ind,CBFb RUNX1 block
Cc1c([N+](=O)[O-])cnc2ccccc12,·,·,–,·,–,·
Cc1sc2ncnc(-n3cnc4ccccc43)c2c1C,–,–,28µM,–,–,–
Fc1cc(Br)ccc1NC(=S)Nc1ccccc1,–,–,28µM,–,–,–
Cc1c(C(=O)NCC2CCCN(C)C2)cnn1-c1ncc2c(n1)-c1ccccc1CCC2 (stereo not drawn),·,·,·,·,–,·
Cc1ccc(NCC(=O)N=Nc2c(O)[nH]c3ccc([N+](=O)[O-])cc23)cc1,–,–,·,–,40µM,?
CO[C@H]1[C@H](NC(=O)c2ccco2)c2ccccc2C12CCN(Cc1ccc3cccc(F)c3n1)CC2,·,·,·,·,–,·
COc1ccc(NC(=O)CCS(=O)(=O)c2ccc3c(c2)NC(=O)C(C)S3)cc1OC (stereo not drawn),–,–,–,–,–,·
